In PubChem BioAssay AID435017 (Vanderbilt High Throughput Screening Facility, 2010):
Results with a measured potency or affinity are listed apart. Active and inactive are the calls of the source.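 How the source made its calls: active means compounds with a dose-dependent response across tested concentrations; inactive means the rest.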

What follows are compounds tested against ATP-sensitive inward rectifier potassium channel 1 (Homo sapiens) (UniProt P48048) (assay: Kir1.1 channel inhibitor analog potency – cell-based, thallium flux, analog library, SAR follow-up (AID 435017)). Conditions: Tet-inducible ROMK, thallium flux fluorescence; series mostly up to 10 µM.
Chain of ATP-sensitive inward rectifier potassium channel 1 (Homo sapiens) (P48048 whole entry, looked up): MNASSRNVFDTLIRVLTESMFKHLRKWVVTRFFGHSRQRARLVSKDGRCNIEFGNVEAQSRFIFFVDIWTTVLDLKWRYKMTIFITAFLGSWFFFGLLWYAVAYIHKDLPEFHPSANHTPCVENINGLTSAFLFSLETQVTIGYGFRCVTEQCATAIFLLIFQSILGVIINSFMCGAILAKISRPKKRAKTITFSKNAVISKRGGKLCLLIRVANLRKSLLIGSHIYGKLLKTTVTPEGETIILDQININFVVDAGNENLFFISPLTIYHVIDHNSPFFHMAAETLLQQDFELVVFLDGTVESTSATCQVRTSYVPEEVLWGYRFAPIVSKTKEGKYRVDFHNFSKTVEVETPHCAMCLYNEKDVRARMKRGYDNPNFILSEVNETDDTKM
`CN(C)S(=O)(=O)c1ccc2nc(COCc3nc4ccc(S(=O)(=O)N(C)C)cc4[nH]3)[nH]c2c1` was tested, and the outcome was “inactive”.
In the case of `O=[N+]([O-])c1cccc(CN2CCOCCOCCN(Cc3cccc([N+](=O)[O-])c3)CCOCC2)c1`, the outcome is reported as “inactive”.
`O=C(Nc1ccc([N+](=O)[O-])cc1)N1CCOCCOCCN(C(=O)Nc2ccc([N+](=O)[O-])cc2)CCOCC1` was tested, and the outcome was “inactive”.
For `CS(=O)(=O)c1ccc(CN2CCOCCOCCN(Cc3ccc(S(C)(=O)=O)cc3)CCOCC2)cc1`, the outcome was “inactive”.
`O=[N+]([O-])c1ccc(CN2CCOCCOCCN(Cc3ccc([N+](=O)[O-])cc3[N+](=O)[O-])CCOCC2)c([N+](=O)[O-])c1` was tested, and the outcome was “inactive”.
In the case of `Fc1ccc(CN2CCOCCOCCN(Cc3ccc(F)c(F)c3)CCOCC2)cc1F`, the outcome is reported as “inactive”.
For `O=C(c1ccc([N+](=O)[O-])cc1)N1CCOCCOCCN(C(=O)c2ccc([N+](=O)[O-])cc2)CCOCC1`, the outcome was “inactive”.
For `O=S(=O)(c1ccc(CN2CCOCCOCCN(Cc3ccc(S(=O)(=O)C(F)(F)F)cc3)CCOCC2)cc1)C(F)(F)F`, the outcome was “inactive”.
For `O=[N+]([O-])c1ccc(CN2CCOCCOCCN(Cc3ccc([N+](=O)[O-])cc3Cl)CCOCC2)c(Cl)c1`, the outcome was “inactive”.
`Fc1ccc2nc(COCc3nc4ccc(F)cc4[nH]3)[nH]c2c1` was tested, and the outcome was “inactive”.
For `O=[N+]([O-])c1ccc2nc(COCc3nc4ccccc4[nH]3)[nH]c2c1`, the outcome was “inactive”.
With `c1ccc2[nH]c(COCc3nc4ccccc4[nH]3)nc2c1` the outcome was “inactive”.
`COCCN(CCOC)Cc1ccc([N+](=O)[O-])cc1` was tested, and the outcome was “inactive”.
`O=[N+]([O-])c1ccc(S(=O)(=O)N2CCOCCOCCN(S(=O)(=O)c3ccc([N+](=O)[O-])cc3)CCOCC2)cc1` was tested, and the outcome was “inactive”.
